# Measured values reported in PubChem BioAssay (EPA / NIEHS).
# Several values for one entry are separate records, joined by “and”; a condition that tells them apart may be missing. Equal values may be shown once. Inconclusive results are not listed. The source holds several records for some structures; these can differ, active in one and inactive in another. Activity calls are given as the source filed them. The calls were made as follows, unless noted: active = hit-call score of the fitted dose curve at least 0.9, where 1 is the maximum; inconclusive = response in the unintended direction; inactive = score below 0.9.
# Key:
# [1] = molecular target: bovine Estrogen Receptor (ER), ESR1 (gene 407238) (UniProt P49884); assay: NVS_NR_bER: NovaScreen (NVS) Nuclear Receptor Binding Assay for bovine Estrogen Receptor (ER) (AID 2283345);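 also: actives lower the bound radioligand count which means they displace the ER ligand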
# Outline: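 Cell-free radioligand binding with receptor from bovine uterine membranes, read by scintillation counting 18 h after dosing. Loss of specific binding was scored against DMSO; primary screen at 25 uM in duplicate, actives then run as concentration series.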
# [2] = molecular target: Estrogen receptor (Homo sapiens) (UniProt P03372); assay: NVS_NR_hER: NovaScreen (NVS) Nuclear Receptor Binding Assay for human Estrogen Receptor (ER) (AID 2283348)
# Outline: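 Radiodetection of ligand displacement in a lysate-based, cell-free format using MCF7 extracts, read at 18 hours. Duplicate 25 uM primary testing, then concentration series for actives.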
# [3] = TOX21_p53_BLA_p2_viability: Viability Assessment in the Tox21 HCT-116 p53 Agonism Beta-lactamase Assay, Phase 2 (AID 2283591);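 also: compound exposure lasted 16 h at 37 °C; actives lower the ATP signal meaning cytotoxicity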
# Outline: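 HCT-116 p53-bla cells (4000/well) rested 5 h at 37C, then received compounds in DMSO (217-fold dilution) for 16 h at 37C, 5% CO2. After the CCF4 read, CellTiter-Glo was added; ATP luminescence was read after 30 min at room temperature.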
# [4] = molecular target: Cellular tumor antigen p53 (Homo sapiens) (UniProt P04637); assay: TOX21_p53_BLA_p3_ratio: Tox21 HCT-116 p53 Agonism Beta-lactamase Assay, Ratio, Phase 3 (AID 2283596)
# Outline: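 Cells were seeded at 4000/well, rested 5 h at 37C, then dosed with DMSO compound solutions (217-fold dilution) for 16 h. CCF4-AM substrate was loaded for 2 h at room temperature, and the 460/530 nm emission ratio was fitted for gain of signal versus DMSO.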
# [5] = TOX21_p53_BLA_p4_viability: Viability Assessment in the Tox21 HCT-116 p53 Agonism Beta-lactamase Assay, Phase 4 (AID 2283597);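 also: hits lower the luminescence signal meaning cytotoxicity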
# Outline: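 Readout: ATP luminescence (CellTiter-Glo), measured 30 min after reagent addition at RT. The reagent followed a 2 h CCF4-AM incubation, and the cells had been exposed to compound for 16 h at 37C.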
# [6] = TOX21_p53_BLA_p5_viability: Viability Assessment in the Tox21 HCT-116 p53 Agonism Beta-lactamase Assay, Phase 5 (AID 2283600)
# Outline: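 Workflow: seed 4000 cells per well, wait 5 h, add compounds (DMSO, 217-fold dilution), incubate 16 h, load CCF4-AM 2 h, add CellTiter-Glo, read luminescence after 30 min.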
# [7] = molecular target: Cellular tumor antigen p53 (Homo sapiens) (UniProt P04637); assay: TOX21_p53_BLA_p2_ratio: Tox21 HCT-116 p53 Agonism Beta-lactamase Assay, Ratio, Phase 2 (AID 2283592)
# Outline: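 Plated HCT116 p53-bla cells (4000/well) received compound after 5 h, then 16 h at 37C/5% CO2. CCF4-AM added, 2 h RT. Ratio of 460 to 530 nm emission taken as the p53 reporter signal.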
# [8] = TOX21_p53_BLA_p3_viability: Viability Assessment in the Tox21 HCT-116 p53 Agonism Beta-lactamase Assay, Phase 3 (AID 2283593);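 also: cells exposed to compound for 16 h before reading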
# Outline: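 HCT-116 cells (4000/well) rested 5 h at 37C, then got DMSO compounds by pin tool (217-fold dilution) for 16 h at 37C, 5% CO2. After the bla read, CellTiter-Glo was added and luminescence read at 30 min, room temperature.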
# [9] = molecular target: Cellular tumor antigen p53 (Homo sapiens) (UniProt P04637); assay: TOX21_p53_BLA_p5_ratio: Tox21 HCT-116 p53 Agonism Beta-lactamase Assay, Ratio, Phase 5 (AID 2283599)
# Outline: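 HCT-116 cells carrying a p53-inducible beta-lactamase reporter were seeded at 4000 cells/well and dosed after 5 h with compound in DMSO (217-fold dilution). After 16 h at 37C, CCF4-AM substrate was added for 2 h, and the 460/530 nm emission ratio was scored as gain-of-signal versus DMSO.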
# [10] = molecular target: Cellular tumor antigen p53 (Homo sapiens) (UniProt P04637); assay: TOX21_p53_BLA_p4_ratio: Tox21 HCT-116 p53 Agonism Beta-lactamase Assay, Ratio, Phase 4 (AID 2283601)
# Outline: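 HCT116 cells carrying an inducible beta-lactamase reporter were plated at 4000 cells/well, rested 5 h, then exposed to compounds in DMSO (217-fold dilution) for 16 h at 37C. CCF4-AM substrate was loaded 2 h at room temperature; 460/530 nm emission ratio scored gain-of-signal versus DMSO.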
# [11] = molecular target: mouse Estrogen Receptor alpha (Era), Esr1 (gene 13982) (UniProt P19785); assay: NVS_NR_mERa: NovaScreen (NVS) Nuclear Receptor Binding Assay for mouse Estrogen Receptor alpha (Era) (AID 2283378);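 also: hit means loss of bound radioligand signal relative to DMSO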
# Outline: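 Extracted mouse Era incubated with tritiated or iodinated radioligand plus test chemical, 18 h. Bound fraction separated on filters, counted by scintillation. DMSO = negative control/baseline; duplicate single-point at 25 uM, then concentration-response follow-up.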
# [12] = molecular target: Norway rat Vesicular Monoamine Transporter (VMAT2), neurotransmitter transporter, Slc18a2 (gene 25549) (UniProt Q01827); assay: NVS_TR_rVMAT2: NovaScreen (NVS) Transporter Assay for Norway rat Vesicular Monoamine Transporter (VMAT2), neurotransmitter transporter (AID 2283376);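 also: actives lower the bound radioligand signal below the DMSO level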
# Outline: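 Binding endpoint from rat forebrain tissue, cell-free; 1 h incubation; filtered radioligand counted; 25 uM duplicate primary then dose series; DMSO negative control.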
# [13] = CCTE_Harrill_HTTr_Viability_MCF7: CCTE's 6-hour Cell Viability Assessment for the High-Throughput Transcriptomics (HTTr) Platform, in MCF-7 cells cultured in DMEM + 10% fetal bovine serum, Harrill Lab (AID 2284010; active = hit-call score of the fitted dose curve at least 0.9, where 1 is the maximum; inactive = score below 0.9)
# Outline: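 Read-out is propidium iodide gain of signal by high-content imaging, reflecting membrane integrity loss. Measurements are taken 6 h after dosing, eight concentrations per chemical, with DMSO serving as baseline for bidirectional curve fitting.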
# [14] = CCTE_Harrill_HTTr_Apoptosis_MCF7: CCTE's 6-hour Apoptosis Assessment for the High-Throughput Transcriptomics (HTTr) Platform, in MCF-7 cells cultured in DMEM + 10% fetal bovine serum, Harrill Lab (AID 2284011; active = hit-call score of the fitted dose curve at least 0.9, where 1 is the maximum; inactive = score below 0.9)
# Outline: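 MCF-7 (DMEM + 10% FBS), 384-well; 8-pt dilution series, 6 h chemical exposure; caspase-3/7 activation via CellEvent Caspase 3/7 Green, HCI; bidirectional fit vs DMSO.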
# [15] = CCTE_Harrill_HTTr_CellCount_MCF7: CCTE's Cell Proliferation Assessment for the High-Throughput Transcriptomics (HTTr) Platform, Harrill Lab (AID 2284012);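 also: cells exposed to compound for six hours; intended direction is loss of nuclei count meaning fewer cells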
# Outline: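 Cell count served as viability reporter: loss of Hoechst-stained nuclei, counted by high content imaging, marks decreased growth or survival. Exposure was 6 h in MCF-7 cells across eight concentrations, with DMSO as baseline.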
# [16] = ACEA_ER_AUC_viability: ACEA Biosciences xCELLigence Real-Time Cell Analysis on Estrogen Receptor Agonism for Viability (AID 2283782);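 also: hit means loss of impedance signal meaning reduced cell growth or viability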
# Outline: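 Continuous-exposure impedance cell analysis uses T-47D cells in charcoal-stripped serum, eight 1:4 dilutions topping at 100 uM final, biological duplicate. Area under the growth curve at 80 h is fitted against DMSO baseline.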
# PGR (gene 5241) [17] = molecular target: PGR (gene 5241) (UniProt P06401); assay: TOX21_PR_BLA_Followup_Antagonist_ratio: Tox21 HEK293 Progesterone Receptor (PR) Antagonism Beta-lactamase Follow-Up Assay, Ratio (AID 2283934);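 also: PR-UAS-bla HEK293T cells stimulated with 1 nM R5020 agonist for 16 hr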
# Outline: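 Cells are plated, rested 6 hr, then dosed with test compound in DMSO and challenged with 1 nM promegestone. After 16 hr incubation, substrate loading for 2 h at room temperature precedes fluorescence reading; viability is measured in the same wells.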
# [18] = TOX21_PR_BLA_Followup_Agonist_viability: Viability Assessment in the Tox21 HEK293 Progesterone Receptor (PR) Agonism Beta-lactamase Follow-Up Assay (AID 2283935);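 also: signal loss means lower viability so actives are cytotoxic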
# Outline: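 Cells were plated in medium with 2% charcoal-stripped FBS and rested 6 hr. Compounds in DMSO were then added for 16 hr at 37C, followed by the FRET substrate step and CellTiter-Glo luminescence after 30 min.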
# [19] = TOX21_PR_BLA_Followup_Antagonist_viability: Viability Assessment in the Tox21 HEK293 Progesterone Receptor (PR) Antagonism Beta-lactamase Follow-Up Assay (AID 2283936);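 also: cells exposed to compound with R5020 agonist for 16 h; hits lower the luminescence signal meaning cytotoxicity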
# Outline: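 PR-UAS-bla HEK293T cells in medium with 2% charcoal-stripped FBS were treated with compounds plus R5020 for 16 hr at 37C. After the beta-lactamase read, CellTiter-Glo was added to the same wells and luminescence read after 30 min at room temperature.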
# PGR (gene 5241) [20] = molecular target: PGR (gene 5241) (UniProt P06401); assay: TOX21_PR_LUC_Followup_Antagonist: Tox21 HEK293 Progesterone Receptor (PR) Antagonism Luciferase Follow-Up Assay (AID 2283938);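 also: curve fitted upward as signal gain over DMSO baseline despite antagonist label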
# Outline: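 Cells are grown 5 days in charcoal-stripped-FBS assay medium, plated, left 5 h, then dosed with compound and incubated 16 h. ONE-Glo reagent is added and luminescence read after 30 min.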
# [21] = TOX21_PR_LUC_Followup_Agonist_viability: Viability Assessment in the Tox21 HEK293 Progesterone Receptor (PR) Agonism Luciferase Follow-Up Assay (AID 2283941);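 also: loss of signal means cytotoxicity so actives lower viability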
# Outline: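 Multiplexed viability endpoint of the PR agonist luciferase follow-up: HEK293-PR-A-luc cells treated 16 h at 37C, with viability scored as decrease in CellTiter-Glo ATP signal.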
# bovine Estrogen Receptor (ER), ESR1 (gene 407238), sequence (P49884 whole entry, looked up): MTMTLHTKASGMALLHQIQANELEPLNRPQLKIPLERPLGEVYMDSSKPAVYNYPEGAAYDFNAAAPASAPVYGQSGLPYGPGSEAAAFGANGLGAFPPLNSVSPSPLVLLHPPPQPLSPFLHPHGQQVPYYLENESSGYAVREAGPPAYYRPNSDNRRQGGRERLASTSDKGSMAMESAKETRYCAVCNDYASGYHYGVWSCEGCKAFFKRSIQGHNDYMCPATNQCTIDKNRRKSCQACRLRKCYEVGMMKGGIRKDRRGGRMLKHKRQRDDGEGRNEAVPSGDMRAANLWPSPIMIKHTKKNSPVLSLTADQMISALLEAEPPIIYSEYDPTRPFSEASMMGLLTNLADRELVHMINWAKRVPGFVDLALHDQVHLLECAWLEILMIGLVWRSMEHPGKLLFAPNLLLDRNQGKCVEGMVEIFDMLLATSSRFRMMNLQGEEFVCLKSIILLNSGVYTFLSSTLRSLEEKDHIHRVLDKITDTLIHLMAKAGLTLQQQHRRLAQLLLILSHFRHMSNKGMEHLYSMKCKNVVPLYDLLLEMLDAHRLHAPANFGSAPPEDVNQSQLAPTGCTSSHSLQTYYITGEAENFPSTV
# Cellular tumor antigen p53 (Homo sapiens), sequence (P04637 whole entry, looked up): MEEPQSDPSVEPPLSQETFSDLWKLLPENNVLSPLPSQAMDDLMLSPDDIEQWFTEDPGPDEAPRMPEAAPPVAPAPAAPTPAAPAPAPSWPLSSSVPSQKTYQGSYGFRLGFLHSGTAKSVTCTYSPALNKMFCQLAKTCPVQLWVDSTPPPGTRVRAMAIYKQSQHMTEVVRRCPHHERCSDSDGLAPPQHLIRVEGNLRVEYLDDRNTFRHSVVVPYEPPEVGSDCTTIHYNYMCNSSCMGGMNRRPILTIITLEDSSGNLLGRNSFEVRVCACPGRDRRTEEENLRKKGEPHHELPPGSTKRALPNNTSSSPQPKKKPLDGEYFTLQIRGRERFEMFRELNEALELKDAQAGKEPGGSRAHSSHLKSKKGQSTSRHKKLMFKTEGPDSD
# Estrogen receptor (Homo sapiens), sequence (P03372 whole entry, looked up): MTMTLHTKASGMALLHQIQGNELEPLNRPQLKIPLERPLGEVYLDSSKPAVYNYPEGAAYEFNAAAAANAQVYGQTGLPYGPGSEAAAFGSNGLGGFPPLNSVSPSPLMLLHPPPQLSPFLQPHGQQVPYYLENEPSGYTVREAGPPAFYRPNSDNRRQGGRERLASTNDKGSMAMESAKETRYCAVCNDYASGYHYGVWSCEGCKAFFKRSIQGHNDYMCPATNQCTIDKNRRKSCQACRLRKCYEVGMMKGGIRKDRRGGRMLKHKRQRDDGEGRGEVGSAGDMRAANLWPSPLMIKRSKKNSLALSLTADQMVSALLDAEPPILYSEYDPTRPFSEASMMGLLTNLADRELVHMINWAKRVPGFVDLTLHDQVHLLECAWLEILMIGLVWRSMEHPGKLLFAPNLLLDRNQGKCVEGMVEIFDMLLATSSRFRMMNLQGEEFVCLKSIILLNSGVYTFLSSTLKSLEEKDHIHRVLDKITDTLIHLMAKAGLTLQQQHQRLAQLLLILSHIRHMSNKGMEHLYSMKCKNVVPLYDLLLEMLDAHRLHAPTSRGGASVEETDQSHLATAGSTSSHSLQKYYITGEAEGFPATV
# Norway rat Vesicular Monoamine Transporter (VMAT2), neurotransmitter transporter, Slc18a2 (gene 25549), sequence (Q01827 whole entry, looked up): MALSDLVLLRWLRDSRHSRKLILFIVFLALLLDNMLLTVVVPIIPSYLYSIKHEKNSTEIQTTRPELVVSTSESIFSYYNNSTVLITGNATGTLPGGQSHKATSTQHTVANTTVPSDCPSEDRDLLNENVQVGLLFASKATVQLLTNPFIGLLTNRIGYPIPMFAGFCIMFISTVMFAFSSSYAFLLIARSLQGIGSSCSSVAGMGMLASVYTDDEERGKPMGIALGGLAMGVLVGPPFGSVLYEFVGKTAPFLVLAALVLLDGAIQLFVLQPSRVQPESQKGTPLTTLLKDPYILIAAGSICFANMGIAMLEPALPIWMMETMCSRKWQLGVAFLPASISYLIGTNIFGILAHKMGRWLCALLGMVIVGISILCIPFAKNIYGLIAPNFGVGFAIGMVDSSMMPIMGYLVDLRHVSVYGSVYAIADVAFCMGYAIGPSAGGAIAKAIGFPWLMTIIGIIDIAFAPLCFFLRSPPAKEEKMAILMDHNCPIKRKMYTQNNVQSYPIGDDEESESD
# mouse Estrogen Receptor alpha (Era), Esr1 (gene 13982), sequence (P19785 whole entry, looked up): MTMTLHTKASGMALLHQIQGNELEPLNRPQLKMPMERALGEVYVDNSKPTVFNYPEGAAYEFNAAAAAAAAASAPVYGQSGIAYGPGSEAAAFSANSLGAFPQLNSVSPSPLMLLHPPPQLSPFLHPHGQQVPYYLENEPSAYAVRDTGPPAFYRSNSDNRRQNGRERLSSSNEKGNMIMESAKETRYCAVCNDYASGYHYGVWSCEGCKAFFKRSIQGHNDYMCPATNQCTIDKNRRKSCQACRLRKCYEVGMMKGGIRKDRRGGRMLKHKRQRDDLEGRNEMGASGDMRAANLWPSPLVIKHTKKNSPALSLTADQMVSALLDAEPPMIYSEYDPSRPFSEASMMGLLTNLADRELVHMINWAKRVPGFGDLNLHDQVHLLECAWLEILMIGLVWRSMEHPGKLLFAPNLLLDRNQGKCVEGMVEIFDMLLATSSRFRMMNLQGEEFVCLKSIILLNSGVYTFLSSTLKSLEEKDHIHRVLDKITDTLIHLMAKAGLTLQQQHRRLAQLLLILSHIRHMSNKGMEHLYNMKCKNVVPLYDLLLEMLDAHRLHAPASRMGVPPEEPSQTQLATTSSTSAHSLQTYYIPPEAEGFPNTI
# PGR (gene 5241), sequence (P06401 whole entry, looked up): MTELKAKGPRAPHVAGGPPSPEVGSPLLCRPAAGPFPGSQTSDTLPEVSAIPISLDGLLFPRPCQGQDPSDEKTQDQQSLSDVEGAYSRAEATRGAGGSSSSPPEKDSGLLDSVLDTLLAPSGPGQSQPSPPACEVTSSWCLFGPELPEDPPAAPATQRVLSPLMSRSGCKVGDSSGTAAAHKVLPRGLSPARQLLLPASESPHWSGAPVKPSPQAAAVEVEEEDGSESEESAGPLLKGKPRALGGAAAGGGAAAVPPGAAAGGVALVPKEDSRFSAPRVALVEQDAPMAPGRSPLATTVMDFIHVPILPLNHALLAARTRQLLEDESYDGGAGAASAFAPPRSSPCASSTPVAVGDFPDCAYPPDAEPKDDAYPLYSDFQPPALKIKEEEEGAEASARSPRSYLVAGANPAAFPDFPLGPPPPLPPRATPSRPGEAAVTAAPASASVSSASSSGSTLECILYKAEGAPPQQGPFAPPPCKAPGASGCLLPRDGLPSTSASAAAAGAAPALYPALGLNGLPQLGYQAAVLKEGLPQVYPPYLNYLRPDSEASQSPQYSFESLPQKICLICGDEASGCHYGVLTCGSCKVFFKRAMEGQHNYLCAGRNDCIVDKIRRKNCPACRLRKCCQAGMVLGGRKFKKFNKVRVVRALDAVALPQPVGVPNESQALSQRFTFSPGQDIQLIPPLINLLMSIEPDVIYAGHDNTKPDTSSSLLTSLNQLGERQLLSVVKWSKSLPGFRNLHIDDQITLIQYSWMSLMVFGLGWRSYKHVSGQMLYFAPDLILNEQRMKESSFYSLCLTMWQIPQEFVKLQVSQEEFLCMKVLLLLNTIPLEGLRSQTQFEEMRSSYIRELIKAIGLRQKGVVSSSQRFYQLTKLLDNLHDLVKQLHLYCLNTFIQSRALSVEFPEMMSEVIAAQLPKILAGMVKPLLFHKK
compound,measurement,setting,value
c1coc(-c2nc3ccccc3[nH]2)c1,outcome,[1],inactive
same,outcome,[2],inactive
same,outcome,[3],inactive
same,outcome,[4],inactive
same,outcome,[5],inactive
same,outcome,[6],inactive
CCCCCCCCCCCCCC[P+](CCCCCC)(CCCCCC)CCCCCC,AC50,[3],33.6 µM (active) and 20.1 µM (active)
same,outcome,[3],inactive
same,AC50,[7],59.6 µM (active) and 51.8 µM (active)
same,outcome,[7],inactive
same,AC50,[8],46.3 µM (active) and 28.9 µM (active)
same,AC50,[4],67.4 µM (active) and 50.1 µM (active) and 7.15 µM (active)
same,AC50,[5],34.3 µM (active) and 20.3 µM (active)
same,outcome,[5],inactive
same,AC50,[9],59.5 µM (active) and 58.6 µM (active)
same,outcome,[9],inactive
same,AC50,[6],32.3 µM (active) and 26.6 µM (active)
same,AC50,[10],66 µM (active) and 48.6 µM (active)
COC(=O)C(C)N(C(=O)Cc1ccccc1)c1c(C)cccc1C (stereo unspecified),outcome,[2],inactive
same,outcome,[11],inactive
same,outcome,[3],inactive
same,outcome,[4],inactive
CCCCC(CC)C(=O)O (stereo unspecified),outcome,[12],inactive
c1ccc(-c2nc3ccccc3[nH]2)cc1,AC50,[12],6.56 µM (active)
CC(Oc1ccc(Oc2ncc(C(F)(F)F)cc2Cl)cc1)C(=O)O (stereo unspecified),outcome,[1],inactive
same,outcome,[2],inactive
same,outcome,[3],inactive
same,outcome,[7],inactive
same,outcome,[8],inactive
same,outcome,[13],inactive
same,outcome,[14],inactive
same,outcome,[15],inactive
O=C1c2c(O)ccc(Nc3ccc(CCO)cc3)c2C(=O)c2c([N+](=O)[O-])ccc(O)c21,outcome,[12],inactive
IC(I)=C(I)I,outcome,[1],inactive
same,outcome,[2],inactive
same,outcome,[3],inactive
same,AC50,[7],13.2 µM (active)
same,outcome,[8],inactive
same,outcome,[4],inactive
same,AC50,[9],13.7 µM (active)
same,outcome,[6],inactive
CC(CC(C#N)(c1ccccc1)c1ccccc1)N(C)C (stereo unspecified),outcome,[3],inactive
[Cl][Sc]([Cl])[Cl],outcome,[12],inactive
CCCCON=O,outcome,[3],inactive
same,outcome,[7],inactive
CN(C)c1ccc(C(=C2C=CC(=[N+](C)C)C=C2)c2ccccc2)cc1,outcome,[12],inactive
OCC(CO)(CBr)CBr,outcome,[12],inactive
C=C(C)C(=O)OCCOCCOCCOC(=O)C(=C)C,outcome,[12],inactive
CCCN(CCC)c1c([N+](=O)[O-])cc(S(C)(=O)=O)cc1[N+](=O)[O-],outcome,[2],inactive
same,AC50,[16],50 µM (active)
c1ccc(C[P+](c2ccccc2)(c2ccccc2)c2ccccc2)cc1,AC50,[12],16.7 µM (active)
Cc1oc2c(NC(=O)c3c(Cl)cccc3Cl)cccc2c1C(C)(C)O,AC50,[12],11.9 µM (active)
CC(C)(C)CC(C)(C)c1ccc(OCCOCC[N+](C)(C)Cc2ccccc2)cc1,outcome,[12],inactive
CN(C)C(=O)Nc1cccc(OC(=O)NC(C)(C)C)c1,outcome,[1],inactive
same,outcome,[7],inactive
same,outcome,[8],inactive
same,outcome,[4],inactive
ClC1=C(Cl)C2(Cl)C(CBr)CC1(Cl)C2(Cl)Cl (stereo unspecified),AC50,[3],73.5 µM (active)
same,outcome,[3],inactive
same,outcome,[7],inactive
same,outcome,[4],inactive
same,outcome,[5],inactive
same,outcome,[9],inactive
same,outcome,[10],inactive
CN(c1nccc(=O)[nH]1)C1CCN(c2nc3ccccc3n2Cc2ccc(F)cc2)CC1,outcome,[12],inactive
CCOP(=S)(OCC)Oc1cnc2ccccc2n1,outcome,[1],inactive
same,outcome,[3],inactive
same,outcome,[7],inactive
same,outcome,[8],inactive
same,outcome,[4],inactive
same,outcome,[9],inactive
same,outcome,[6],inactive
same,outcome,[13],inactive
same,outcome,[14],inactive
same,outcome,[15],inactive
N#Cc1sc2c(=O)c3ccccc3c(=O)c=2sc1C#N,AC50,[1],9.58 µM (active)
same,AC50,[2],10.3 µM (active)
same,AC50,[3],14.9 µM (active)
same,AC50,[7],0.333 µM (active)
same,AC50,[4],52.2 µM (active)
same,AC50,[5],8.76 µM (active)
same,AC50,[9],0.347 µM (active)
same,AC50,[6],7.3 µM (active)
same,AC50,[10],6.18 µM (active)
same,AC50,[13],11.1 µM (active)
same,outcome,[15],inactive
COP(=S)(NC(C)C)Oc1ccc(C)cc1[N+](=O)[O-] (stereo unspecified),AC50,[1],9.3 µM (active)
same,AC50,[2],11.5 µM (active)
same,AC50,PGR (gene 5241) [17],20.3 µM (active)
same,outcome,[18],inactive
same,outcome,[19],inactive
same,AC50,PGR (gene 5241) [20],21.2 µM (active)
same,outcome,[21],inactive
Cc1cc(C)c(C=O)c(C)c1,outcome,[12],inactive
CSc1ccc(C(=O)C(C)(C)N2CCOCC2)cc1,AC50,[2],25 µM (active)
same,outcome,[11],inactive
same,outcome,[3],inactive
same,outcome,[8],inactive
same,outcome,[5],inactive
same,outcome,[9],inactive
same,outcome,[6],inactive
